Only a selection was taken, and hits are over-represented in it overall.
Shiga inhibitor: inhibitors of Shiga toxin in Vero cells | Vero cells, Shiga toxin protein synthesis inhibition reporter | inhibition, % at 38.7 µM | actives 9.2% (n = 290,000) | AID 2315; in the data active = inhibition mostly above about 28%, no sharp cut-off; inactive = mostly below about 43%; note: 0% is about no effect
RE007 growth inh: less growth of the S. pombe RE007 Vpr strain; S. pombe RE007 Vpr strain, BacTiter-Glo ATP luminescence, 24 h; Potency, µM (doses to about 92.2 µM), inactives show at the highest dose activity change, negative = less growth, most hits filed as inhibitors; actives 0.21% (n = 360,000); AID 651644; active = well fitted falling curve with a large enough effect; inconclusive = small, poorly fitted or top-dose-only effect; inactive = no such curve, though single readings can be large or run the other way; note: potency is the fitted concentration of half-maximal effect; % is set by controls: 0 for no effect and ±100 for the full control effect; nearly all actives have a fitted effect of over 50% in size
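Fission yeast RE007 carrying one integrated HIV-1 vpr copy, seeded at OD 0.01 in PMG+AL medium with 23 nL pinned compound. Grown 24 h at 30 degrees; viability read by BacTiter-Glo luminescence after 5 min.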
TbPYK inhibitor: inhibitors of Trypanosoma brucei pyruvate kinase | TbPYK enzyme, Kinase-Glo Plus ATP luminescence, 45 min | AID 624173 | actives 0.12% (n = 410,000) | Q57TT1 | Potency, µM (series often up to 76.8 µM), for inactives: top-dose activity, negative = inhibition, actives largely listed as inhibitors; note: potency is the fitted concentration of half-maximal effect; % is set by controls: 0 for no effect and ±100 for the full control effect; nearly all actives have a fitted effect of over 50% in size
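Quantitative HTS: titrated library compounds versus trypanosomal pyruvate kinase in TEA buffer (pH 7.2) containing KCl, MgCl2, BSA and Tween-20. Reactions were initiated with ADP, 130 uM final. Kinase-Glo Plus luminescence was read after 45 min at RT.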
FBPA Giardia inh: Giardia lamblia aldolase inhibition; Potency, µM (series often up to 59.6 µM), for inactives: at the highest dose activity, negative = inhibition, actives largely listed as inhibitors; A8B2U2; purified Giardia FBPA; actives 0.71% (n = 290,000); note: potency is the fitted concentration of half-maximal effect; % is set by controls: 0 for no effect and ±100 for the full control effect; nearly all actives have a fitted effect of over 55% in size
Target sequence (A8B2U2 whole entry, looked up): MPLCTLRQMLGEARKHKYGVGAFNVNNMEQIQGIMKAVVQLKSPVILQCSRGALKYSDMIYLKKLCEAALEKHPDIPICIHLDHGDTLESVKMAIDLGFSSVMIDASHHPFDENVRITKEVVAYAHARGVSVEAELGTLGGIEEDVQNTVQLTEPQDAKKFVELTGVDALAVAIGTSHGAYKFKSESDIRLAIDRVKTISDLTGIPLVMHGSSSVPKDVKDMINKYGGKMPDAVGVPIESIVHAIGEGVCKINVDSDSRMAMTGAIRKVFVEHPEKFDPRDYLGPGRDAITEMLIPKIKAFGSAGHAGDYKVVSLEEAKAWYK
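40 nM FBPA preincubated 10 min at RT with compound (up to 57.5 uM final), then substrate plus GAPDH/TPI/NAD/arsenate coupling and diaphorase/resazurin added. Fluorescence read after 20 min at RT, 525/598 nm.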
LmPK inh: blocks Leishmania mexicana pyruvate kinase activity; Q27686; purified LmPK, Kinase-Glo ATP luminescence, 1 h; Potency, µM (top dose mostly 57.5 µM), for the others: at the top dose activity change, negative = inhibition, actives largely listed as inhibitors; actives 0.37% (n = 290,000); AID 1721; note: potency is the fitted concentration of half-maximal effect; % is set by controls: 0 for no effect and ±100 for the full control effect
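Purified LmPK (0.1 nM) with 0.5 mM PEP and 0.1 mM ADP in imidazole buffer pH 7.2 with MgCl2/KCl, 1 h at room temperature. ATP formed was read by luciferase luminescence and normalized to no-enzyme and uninhibited controls.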
Cycloheximide cs: affects cycloheximide protein synthesis inhibition readout, counter-screen. actives 12% (n = 300,000). cell reporter, cycloheximide protein synthesis inhibition counterscreen. max response, %; in the data active = max response mostly above about 13%, no sharp cut-off; inactive = mostly below about 14%; note: read at 38.3 µM for the half of the compounds with a filed dose; 0% is about no effect
* marks the source's active call; other numbers are inactive results; ? = inconclusive; . = not tested or not shown; + = active, no number; [ ] = another dose, or the depositor's remark. Unless noted, calls come from the whole dose curve; as a rule, active = well fitted curve in the direction sought with a large enough effect; inconclusive = small, poorly fitted or top-dose-only effect, or another doubt; inactive = no such curve, though single readings can be large; an effect the other way counts as inactive or inconclusive.

SMILES | Shiga inhibitor | RE007 growth inh | TbPYK inhibitor | FBPA Giardia inh | LmPK inh | Cycloheximide cs
Cc1cccn2cc(CCNC(=O)Cc3cccs3)nc12 | 11 | -18% | 1% | -1% | 3% | 0
O=C(NCc1ccccc1Cl)c1ccncc1 | -2 | 28% | -4% | 3% | -1% | -2
O=C(NCCc1ccccc1)c1cc(-c2ccc(Cl)cc2)on1 | . | . | 1% | . | . | .
COc1ccccc1N1CCN(c2cc(N3CCCC3)nc(C)n2)CC1 | -4 | 1% | -13% | -1% | 7% | -4
O=C1OCc2ccc(NC(=O)c3ccccc3C(=O)O)cc21 | 58* | -5% | 3% | . | -8% | 34*
O=c1c2ccccc2nnn1COc1cccc(Cl)c1 | 124* | -3% | -3% | 1% | -12% | 55*
Cc1c(C(=O)N2CCN(S(=O)(=O)c3ccccc3)CC2)oc2ccccc12 | . | 1% | 0% | . | . | .
O=C(NC1CCCCC1)c1cc(-c2cccs2)on1 | 117* | 15% | -4% | -4% | -4% | 50*
COc1cccc(N=Cc2nc(-c3ccccc3)oc2OC(C)=O)c1 | 48* | 3% | -23% | -7% | -24% | 8
Oc1ccc(/C=N/Nc2ccccc2)cc1 | 24 | 3% | -8% | -3% | 2% | 1
CC(=O)N/C(N)=N/c1nc2cc([N+](=O)[O-])ccc2o1 | 81 | 2% | 0% | -10% | -7% | 27*
CCNC(=O)N1CCCC(C(=O)c2ccc3cc(OC)ccc3c2)C1 (stereo not given) | 26 | -7% | 9% | -1% | -2% | 20*
Cc1cc2n(n1)CCCN2C(=O)Nc1ccccc1F | . | . | -1% | . | . | .
Oc1ccc(NCc2cccc(OCc3ccc(F)cc3)c2)cc1 | 45* | -25% | ? | 18µM* | -2% | 24*
CN1C(=O)CC2(C=CC(=O)C=C2OC(=O)c2ccccc2)c2ccccc21 (stereo not given) | 15 | . | . | 0% | . | 2
N#Cc1c2n(c(=S)n(-c3ccccc3)c1=O)CCCCC2 | -7 | 5% | 10% | 1% | -3% | 14*
CCS(=O)(=O)N1CCc2cc(C(=O)N3CCN(c4cccc(C(F)(F)F)c4)CC3)ccc21 | . | . | 3% | . | . | .
Cn1cc(Br)c(C(=O)Nc2sc3c(c2C(N)=O)CCCC3)n1 | 66* | -9% | -15% | -19% | -5% | 35*
C=CCNC(=O)/C(C#N)=C/c1c(C)nn(-c2ccc(Cl)cc2)c1Cl | -10 | 5% | -3% | 1% | 3% | -1
COC(=O)C1=C(C(=O)OC)[C@@H]2Nc3ccccc3[C@@]23C[C@@H](C(=O)OC)N(S(=O)(=O)c2ccc(OC)cc2)C3=N1 | . | . | . | 3%[12.9 µM] | 3%[11.5 µM] | .
Cc1c(-c2nc3ccccc3[nH]2)cnn1C | . | 5% | -3% | . | . | .
O=C(NNC(=O)c1cc(Cl)ccc1O)c1cccs1 | 49* | 8% | -1% | ? | 4% | 29*
NS(=O)(=O)c1ccc(-c2ccc(/C=C3\C(=O)Nc4ccccc43)o2)cc1 | 1 | . | . | 13% | 6% | -3
COc1ccccc1-c1nc(C#N)c(N2CCCCCC2)o1 | 34 | 14% | -1% | -2% | 1% | 6
O=C(CCc1ccccc1)NNC(=O)C12CC3CC(CC(C3)C1)C2 | 45 | 5% | -4% | 3% | 1% | 21*
SMILES | Shiga inhibitor | RE007 growth inh | TbPYK inhibitor | FBPA Giardia inh | LmPK inh | Cycloheximide cs
Cc1ccccc1-c1nc(NCCN2CCOCC2)c2ccccc2n1 | . | . | . | -6% | . | .
O=C(CSc1nnc2ccccn12)Nc1cccc(-c2nc3ccccc3s2)c1 | 39* | -8% | -16% | 7% | -3% | 15
O=C(NC1CCCC1)c1ccc2nc[nH]c2c1 | 16 | 3% | -1% | -5% | -5% | -1
CCn1cc(C(=O)NCCc2ccc(Cl)cc2)c(=O)c2cc(S(=O)(=O)N3CCC(C)CC3)ccc21 | . | . | -5% | . | . | .
CC(=O)OCC(NC(=O)C(COCc1ccccc1)NC(=O)OC(C)(C)C)C1OC(n2cc(C)c(=O)[nH]c2=O)C(OC(C)=O)C1OC(C)=O (stereo not given) | -2 | . | . | 7% | . | 1
CCSc1nsc(NC(=O)Nc2ccc(F)cc2F)n1 | 87* | -23% | 0% | -18% | -3% | 59*
N/C(=N\OC(=O)CC1CCCCC1)c1ccc([N+](=O)[O-])cc1 | 26 | 3% | -11% | -1% | 2% | 18*
CCC(=O)Nc1cc(-c2cc3ccccc3oc2=O)ccc1OC | 24 | -8% | -3% | -2% | -2% | 7
N#Cc1c(NC(=O)/C=C/c2ccco2)sc2c1CCCC2 | 67* | -29% | 0% | -6% | 1% | 51*
N=C(N)c1ccc(OCCCOc2ccc(C(=N)N)cc2Br)c(Br)c1 | . | . | -1% | . | . | .
O=C(CN1CCN(c2ccccc2F)CC1)c1ccc2cc[nH]c2c1 | 1 | -8% | -8% | -18% | 8% | -2
S=C1NC2(CCS1)Oc1ccccc1C1CC(c3ccccc3)=NN12 (stereo not given) | 70* | . | . | -4% | 2% | 33*
O=C(N/N=C/c1ccc(OC(=O)c2cccs2)cc1)c1ccccn1 | 53* | 7% | -16% | -4% | -6% | 45*
CCOc1ccc(C(=O)NCc2cccs2)cc1 | 83* | -15% | -2% | 4% | -1% | 14
O=C(O)c1cccnc1SCC(=O)N1CCCc2ccccc21 | 99* | 6% | 2% | ? | 7% | 47*
Cc1ccc(Nc2nnc(SCc3cc(=O)n4ccsc4n3)s2)c(C)c1 | -3 | 3% | ? | -22% | 3% | -4
N/C(=N\OC(=O)c1cc(Cl)ccc1Cl)c1cccnc1 | 56 | -5% | 0% | 6% | 0% | 34*
CCN(Cc1ccccc1)C(=O)Cn1c(=O)n(-c2ccc(Cl)cc2)c(=O)c2c(C)c(C(=O)N(C)C)sc21 | . | . | 4% | . | . | .
Brc1cc2c(cc1COc1ccc(-c3nn[nH]n3)cc1)OCO2 | -49 | -2% | -1% | -4% | -3% | 30*
Cc1cc(-c2nc3ccccc3s2)ccc1N | . | -1% | -23% | . | . | .
O=C(Cc1ccccc1F)Nc1nc(-c2ccc(F)c(F)c2)cs1 | 62* | 5% | 1% | 3% | -5% | 19*
O=c1oc2ccccc2cc1-c1ccc(O)cc1 | 69* | 0% | -6% | -4% | -8% | 118*
COc1ccc(-c2noc(-c3ccccc3Cl)n2)cc1OC | 65* | 14% | 4% | -3% | -13% | 56*
COc1ccccc1C(=O)N/N=C(\C)CC(=O)Nc1ccccc1NC(C)=O | . | -1% | -11% | -20% | 1% | 19*
CN(C)CC1CCn2c(c(C3=C(c4cn(C)c5ccccc45)C(=O)NC3=O)c3ccccc32)C1 (stereo not given) | -12 | . | . | -8% | . | -10
Cc1ccsc1/C=N/NC(=O)c1nnn(-c2nonc2N)c1C | 20 | -1% | 0% | 1% | 6% | 12*
